Assay outcomes as filed in PubChem.
In the library only some 4.2% were active in any assay of this set; here they are far more common.
NLRP3 yeast inh: NALP3 inflammasome inhibitors in reconstituted yeast, primary screen, luminescence, uHTS | Yeast reconstituted NLRP3/ASC/caspase-1, beta-gal luminescence, 24 h | AID 2825, 2010 | inhibition, % at 10 µM | hit rate 0.39% among 330,000;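 active = inhibition of 50% or more; inactive = inhibition below 50%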
tim23-1 inh: growth inhibitors of tim23-1 mutant yeast, primary screen, luminescence, uHTS. inhibition, % at 20 µM. hit rate 1.3% among 330,000. S. cerevisiae tim23-1 growth, BacTiter-Glo luminescence, 24 h;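 active = growth inhibition of the mutant yeast at or above 50%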;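 note: temperature-sensitive mutant grown at 25 °C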
NALP1 yeast inh: NALP1 inflammasome inhibitors in reconstituted yeast, colorimetric, S. cerevisiae, triplicate retest; S. cerevisiae NALP1/ASC/caspase-1 growth, X-gal OD620, 72 h; inhibition, % at 10 µM; hit rate 0.61% among 280,000; in the data active = inhibition mostly above about 24%, no sharp cut-off; inactive = mostly below about 32%
TIM10 inh: growth inhibitors of isogenic TIM10 control yeast, primary screen, counter-screen for tim10-1 yeast inhibitor project, luminescence, uHTS | inhibition, % at 10 µM | AID 463195, 2010 | hit rate 1.4% among 330,000 | S. cerevisiae TIM10 strain growth, BacTiter-Glo luminescence, 24 h;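 active = inhibition of 40% or more at the single tested concentration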;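 note: wild-type TIM10 isogenic control strain grown at permissive 25 °C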
tim10-1 inh: growth inhibitors of tim10-1 mutant yeast, primary screen, luminescence, uHTS; inhibition, % at 20 µM; AID 463190, 2010; hit rate 2.2% among 330,000; S. cerevisiae tim10-1 ts strain growth, BacTiter-Glo, 24 h;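 active = inhibition of at least 40%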;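 note: mutant grown at 25 °C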
V-ATPase pH: regulators of yeast V-ATPase proton pumping, primary screen, pHLuorin cytosolic pH fluorescence. S. cerevisiae. response, % at 10 µM. hit rate 0.37% among 350,000. AID 504577, 2011; in the data active = response mostly above about 7.3%, no sharp cut-off; inactive = mostly below about 5.4%; note: actives read high
tim10-1 conf: growth inhibitors of tim10-1 mutant yeast, confirmation, single concentration, luminescence, S. cerevisiae; hit rate 56% among 7,400; shares compounds with tim10-1 inh; S. cerevisiae tim10-1 ts strain growth, BacTiter-Glo, 24 h; inhibition, % at 20 µM;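 active = inhibition of yeast growth at or above a set limit in either of two repeat tests at 20 µM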;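 note: tim10-1 mutant grown at permissive 25 °C to find synthetic lethal compounds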
tim10 confirm: growth inhibitors of wild-type TIM10 yeast, confirmation, counter-screen for tim10-1 synthetic lethality project, single concentration, luminescence, S. cerevisiae; shares compounds with TIM10 inh; S. cerevisiae tim10 strain growth, BacTiter-Glo luminescence, 24 h; inhibition, % at 10 µM; hit rate 63% among 4,600; AID 463215, 2010;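 active = inhibition of yeast growth at or above a set limit in either of two replicates at 10 µM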; note: this counterscreen used the strain with wild-type TIM10
tim23-1 confirm: tim23-1 mutant yeast growth inhibitors, confirmation, luminescence, single concentration; inhibition, % at 20 µM; hit rate 83% among 4,400; shares compounds with tim23-1 inh; S. cerevisiae tim23-1 growth, BacTiter-Glo luminescence, 24 h; AID 463218, 2010;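 active = inhibition above about 39% in either of two replicate wells at 20 µM, limit read from the data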;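 note: temperature-sensitive tim23-1 mutant grown at 25 °C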
Numbers stand for hits; - = inactive; . = no result shown.

SMILES	NLRP3 yeast inh	tim23-1 inh	NALP1 yeast inh	TIM10 inh	tim10-1 inh	V-ATPase pH	tim10-1 conf	tim10 confirm	tim23-1 confirm
Oc1ccc(Br)cc1-c1cc(-c2ccco2)[nH]n1	-	68	-	43	48	-	32	34	52
CC(=O)Nc1ccc(C(=O)CN2CCN(c3ccccc3)CC2)cc1	-	-	-	-	-	-	.	.	.
CS(=O)(=O)N1CCN(c2ccccc2NC(=O)c2ccc(-c3ccc(Cl)cc3Cl)o2)CC1	-	-	-	-	-	-	.	.	.
COc1cccc(C(=O)Oc2ccc3ccc(O)cc3c2)c1	-	56.6	-	-	42.6	.	38.0	.	53.8
CCN(CC)C1CC(=O)N(c2cccc(C)c2)C1=O (centres undefined)	-	54.2	90.5	-	58.7	.	55.5	.	66.1
Cc1cc(SCC(=O)N/N=C/c2ccc(O)c(O)c2)nc2ccccc12	-	-	-	-	-	-	.	.	.
CC(=O)Cc1nsc(NC(=O)c2ccc(-c3ccc(Cl)cc3Cl)o2)n1	-	57	-	-	46	-	35	.	53
NC(=S)N/N=C/c1ccc(-c2cc(Cl)ccc2Cl)o1	-	54.4	-	44.6	43.7	-	-	39.3	61.9
O=C(NCCOC12CC3CC(CC(C3)C1)C2)c1cccc(Br)c1	-	52.9	-	44.2	42.5	-	32.8	45.7	46.4
CCC(=O)Nc1nnc(CCc2ccccc2)s1	-	-	-	-	-	-	.	.	.
COc1cc(/C=C/C(=O)c2ccccc2O)cc(OC)c1OC	-	62.1	-	-	53.5	-	43.0	.	55.1
CC1(C)CC(=O)C2=C(C1)NC1=C(C(=O)c3ccccc31)C2c1ccc(Cl)cc1 (centres undefined)	-	52	-	40	50	-	36	-	46
Cc1nn(CC(=O)Nc2ccc(N3CCOCC3)cc2)c(C)c1Cl	-	-	-	-	-	-	.	.	.
CC1CCC/C=C/C(=O)c2c(O)cc(O)cc2CC(=O)O1 (centres undefined)	-	53	-	40	54	-	49	51	54
CC(C)(C)c1cc(NCCCn2ccnc2)n2ncc(-c3ccccc3)c2n1	-	60.2	-	-	50.6	-	29.9	.	59.3
O=Cc1cc2ccccc2nc1SCCCF	-	67	-	78	64	-	69	72	55
CCCCC(CC)Cn1c(O)c(/C=C2\C=NN=C2c2ccccc2)sc1=S (centres undefined)	-	-	-	-	-	-	.	.	.
CC1CCCN(S(=O)(=O)c2ccc(NC(=O)CN3C(=O)NC(C)(c4ccccc4)C3=O)cc2)C1 (centres undefined)	-	-	.	-	-	-	.	.	.
Cc1ccc(SCc2[nH]nc3c2C(c2ccco2)C(C#N)=C(N)O3)cc1 (centres undefined)	-	68	-	-	71	-	55	.	50
O=C(NCCS(=O)(=O)NCc1ccc2c(c1)OCO2)c1ccccc1	-	-	.	-	-	-	.	.	.
CCOc1cccc(NC(=O)/C(C#N)=C\c2cccnc2)c1	-	81	-	52	61	-	40	48	79
O=C(/C=C/c1ccc2c(c1)OCCCO2)c1ccccc1O	-	50.5	-	60.3	53.2	-	46.4	-	-
CC(C)Cc1nc2oc3c(Cl)ncnc3c2c2c1CCC2	-	55	-	-	50	-	36	.	55
CC(=O)Oc1c(Cl)c(N2CCOCC2)c(OC(C)=O)c2ccccc12	-	53	-	-	49	-	41	.	41
Cc1c(Cl)cccc1NC(=S)NCc1cccs1	-	-	-	-	-	-	.	.	.
